NR3A LBD binder: binders of NR3A ligand-binding domain, primary screen, biophysical, differential scanning fluorimetry, uHTS; hit rate 2.5% among 340,000; Tm shift relative to glycine control, % at 25 µM; AID 1259313, 2017; NR3A LBD differential scanning fluorimetry, Tm shift; 0% = protein alone, 100% = glycine-bound protein;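 active = melting temperature shift of at least 10% of the positive control shift, at one fixed dose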
HGIII-sPLA2 inh: human group III sPLA2 inhibitors, primary screen, biochemical, QFRET, BODIPY PC-A2 liposome substrate; Group 3 secretory phospholipase A2 (Homo sapiens), Q9NZ20; QFRET BODIPY PC-A2 liposome hydrolysis, fluorescence; inhibition, % at 12.2 µM; hit rate 0.56% among 370,000; AID 743126, 2013;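 active = inhibition above mean plus 3 SD of compounds lying within the high and low control bounds, cut at about 19% in these data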;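 also: 0% = median of test compound wells and 100% = no enzyme DMSO wells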
ADAM10 inh: human ADAM10 inhibitors, primary screen, biochemical, QFRET, HTS. inhibition, % at 7 µM. recombinant ADAM10, EDANS/DABCYL FRET peptide cleavage, 3 h. hit rate 0.62% among 370,000;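 active = inhibition above a per-campaign cutoff equal to the mean of compounds falling between control-based bounds plus 3 SD, cut at about 20% in these data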;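 also: 0% = DMSO wells while the 100% control is not disclosed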
ADAM17 inh: ADAM17 inhibitors, primary screen, biochemical, QFRET. recombinant ADAM17, EDANS/DABCYL FRET peptide cleavage. inhibition, % at 6.95 µM. hit rate 0.83% among 370,000. AID 720648, 2013;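 active = inhibition above the mean of compounds lying between control limits plus 3 SD, set per campaign, cut at about 8.5% in these data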;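 also: 0% = DMSO-only wells as the low control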
Target sequence (P78536 215-824 limits assumed): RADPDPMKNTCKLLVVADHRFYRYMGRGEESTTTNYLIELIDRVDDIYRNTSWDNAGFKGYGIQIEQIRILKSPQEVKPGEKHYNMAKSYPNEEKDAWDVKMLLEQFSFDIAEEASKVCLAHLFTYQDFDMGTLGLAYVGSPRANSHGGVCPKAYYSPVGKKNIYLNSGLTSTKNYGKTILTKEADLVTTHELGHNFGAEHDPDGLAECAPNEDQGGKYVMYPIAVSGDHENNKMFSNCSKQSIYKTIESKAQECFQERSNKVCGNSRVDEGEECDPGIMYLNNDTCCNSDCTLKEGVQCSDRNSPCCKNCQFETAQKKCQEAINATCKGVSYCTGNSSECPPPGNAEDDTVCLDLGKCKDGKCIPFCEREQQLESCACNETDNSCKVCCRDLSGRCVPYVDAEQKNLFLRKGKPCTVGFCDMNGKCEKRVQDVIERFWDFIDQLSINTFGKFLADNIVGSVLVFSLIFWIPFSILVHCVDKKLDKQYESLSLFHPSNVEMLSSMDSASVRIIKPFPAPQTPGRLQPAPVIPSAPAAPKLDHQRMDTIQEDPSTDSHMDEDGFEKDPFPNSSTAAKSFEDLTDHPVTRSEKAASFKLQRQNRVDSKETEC
FAS-TE inh: FAS thioesterase domain inhibitors, primary screen, biochemical, fluorescence intensity, uHTS; Fatty acid synthase (Homo sapiens), P49327; inhibition, % at 15 µM; recombinant FAS-TE, OMFH fluorogenic substrate, fluorescence endpoint; hit rate 0.67% among 360,000;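 active = compounds whose normalised, plate-corrected inhibition of enzyme fluorescence in the single-dose primary screen is 50% or more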;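 also: 0% = DMSO with enzyme and 100% = substrate without enzyme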
The depositor's hits bear a star; / = no result given. In the library only some 4.3% were active in any assay of this set; here they are far more common.

SMILES	NR3A LBD binder	HGIII-sPLA2 inh	ADAM10 inh	ADAM17 inh	FAS-TE inh
CCn1c(-c2ccccc2)c[nH]c1=S	0	7	-5	1	-7
C[C@@H]1CN([C@@H](C)CO)C(=O)c2cc(NS(C)(=O)=O)ccc2O[C@H]1CN(C)Cc1ccc(Oc2ccccc2)cc1	1	-38	4	1	-2
Cc1cccc(C)c1NC(=O)CN(C)CC(=O)Nc1cc(Cl)ccc1C#N	0	-4	-5	0	-1
COc1cccc(/C(O)=C/c2nc3ccc(C(=O)NCCc4ccc(Cl)cc4)cc3[nH]c2=O)c1	11*	-2	-15	-5	-28
CC(C)N1CCCCC(NC(=O)c2ccc(F)c(F)c2)C1=O (configuration not stated)	/	6	-2	0	/
O=C(NCc1ccccc1F)C1C2C=CC3(CN(Cc4ccccc4)C(=O)C13)O2 (configuration not stated)	/	9	-7	1	/
COCCCNC(=O)C[C@H]1C[C@@]2(C(=O)OC)C(=C[C@H](C3CCCC3)O[C@@H]2C)N(Cc2ccc(Cl)cc2Cl)C1=O	/	-22	10	1	/
COc1cc(-c2c(C(=O)c3ccccc3)[nH]c(N)c2C(=O)NCCc2c[nH]c3ccccc23)ccc1F	/	-38	16	7	/
CCCc1[nH]nc2c1C(c1ccncc1)C(C#N)=C(N)O2 (configuration not stated)	14*	2	-4	-2	-3
O=C(Nc1ccccc1C(=O)O)c1cccc(C(=O)Nc2ccccc2C(=O)O)c1	10*	-4	0	-2	-1
COc1ccc(-c2nc(NC(=O)c3ccc(OCC(=O)Nc4ccc(F)cc4)c(OC)c3)sc2C)cc1	11*	-5	-10	-2	-6
Cc1ccc(C)c(N2CCN(C(=O)CCc3nc(-c4ccc(Br)cc4)no3)CC2)c1	17*	6	1	-1	13
O=C(Nc1nc(-c2cccnc2)cs1)c1ccc([N+](=O)[O-])cc1	-3	7	-12	-3	2
O=C(CSc1nc2ccccc2o1)Nc1ccc(Cl)cc1	19*	-17	-1	-1	18
CS(=O)(=O)c1ccc2nc(NC(=O)c3ccc(NS(=O)(=O)c4ccc(F)c(F)c4)cc3)sc2c1	24*	-13	-17	-12	-9
CCN(CC)C(=O)CC[C@@H]1CC[C@]2(CCCN(Cc3ccncc3)C2)O1	/	-2	-4	-2	/
O=C(CSc1ccccn1)c1ccc(F)cc1	2	-24	7	2	-6
Cc1ccc(/C=C2/NC(=O)N(Cc3ccccc3)C2=O)s1	0	-10	1	-3	-32
Cc1cccc(C(=O)Nc2ccc(C(=O)/C=C/c3ccncc3)cc2)c1	16*	-16	9	4	5
O=C(NCC1CCN(C(=O)C(=O)c2cccs2)CC1)c1ccc2ccccc2c1	/	-11	1	-3	/
CN1c2ccc(C#CC3CC3)cc2[C@@H]2[C@@H](CCN2C(=O)C2CCOCC2)[C@H]1CO	/	-3	-28	-8	/
O=C(Nc1cc(C(F)(F)F)ccc1Cl)C(Sc1nnc(-c2cccs2)o1)c1ccccc1 (configuration not stated)	3	2	7	3	3
Cc1cc(NC(=S)N(Cc2cccc(Br)c2)CC2CCC(C(=O)O)CC2)ccc1Cl (configuration not stated)	-2	-34	0	1	46
O=C(N/N=C/c1ccc(-c2cccc([N+](=O)[O-])c2)o1)c1cccs1	14*	-8	-3	-2	4
N#Cc1cccc(NC(=O)c2ccc(S(=O)(=O)N3CCOCC3)cc2)c1	16*	5	-17	-4	1
SMILES	NR3A LBD binder	HGIII-sPLA2 inh	ADAM10 inh	ADAM17 inh	FAS-TE inh
COc1ccc(CN2C[C@]3(C=C(C)Cn4c(=O)n(-c5ccccc5)c(=O)n43)N=C2NC(=O)c2ccccc2)c(OC)c1	/	18	9	-1	/
COc1ccc(OC)c(S(=O)(=O)N2CCC(C(=O)NCC3COCCO3)CC2)c1 (configuration not stated)	/	-4	-4	-1	/
COC(=O)c1ccc(NC(=S)NCCc2cccc(C)c2)cc1	24*	-22	13	0	12
COc1cc2c(cc1NC(=O)CSc1nnc(-c3cccc(Cl)c3)n1-c1ccccc1)oc1ccccc12	/	10	-13	-2	/
CCOc1ccc(OCC)c(NC(=O)c2nnn(CC(=O)Nc3cc(C)cc(C)c3)c2N)c1	16*	2	3	2	1
Cc1ccccc1CN1CCCCC(NC(=O)Cc2cccs2)C1=O (configuration not stated)	/	0	10	0	/
COc1ccccc1C(=O)NCC(=O)N=Nc1c(O)n(C(C)C)c2ccccc12	255*	-6	0	0	1
Cc1ccc(/C=N/NC(=O)c2nnn(-c3nonc3N)c2CSc2ccccc2)s1	30*	2	0	1	-3
O=c1c(O)c(-c2ccc(O)c(O)c2)oc2cc(O)cc(O)c12	22*	1	6	-3	22
O=C(Nc1ccc(N2CCOCC2)cc1)Nc1ccc(Cl)c(Cl)c1	33*	9	10	0	16
COc1ccc(NS(=O)(=O)c2cc([N+](=O)[O-])ccc2NN=Cc2ccccc2OCC(=O)O)cc1	40*	-39	-1	0	34
COc1ccc2ccccc2c1/C=N/NC(=O)c1sc(N)c(C#N)c1C	17*	4	-148	-37	1
Cc1ccc(C)c(Oc2cc(NC(=O)CCCn3nc(C)c([N+](=O)[O-])c3C)cc([N+](=O)[O-])c2)c1	16*	2	-8	-1	34
Cc1ccccc1C(=O)N[C@H](C(=O)N1CCC[C@H]1C(=O)NCCc1ccccc1Cl)c1ccccc1	/	-8	-7	-5	/
CCOC(=O)N1CCN(C(=O)CS(=O)(=O)c2cn(Cc3ccccc3C)c3ccccc23)CC1	1	/	/	/	-1
CCOc1cc(/C=C2/NC(=O)N(Cc3ccccc3F)C2=O)ccc1O	30*	-18	-5	-1	5
Cc1ccc(NC(=O)CCC(=O)NNC(=S)Nc2ccccc2)c(C)c1	1	13	10	1	-1
COC(=O)[C@]12C[C@H](CC(=O)NCC3CCCCC3)C(=O)N(CCc3ccc(OC)c(OC)c3)C1=C[C@H](C1CCCC1)O[C@@H]2C	/	-15	13	7	/
S=c1[nH]nc(-c2cc(-c3ccccc3)n[nH]2)n1/N=C/c1cccc2ccccc12	/	9	-2	0	/
O=S1(=O)c2ccc(N3CCC[C@@H]3CO)cc2O[C@@H]2CCN1C2	/	0	-5	-10	/
CCCc1nc(SCC(=O)N2CCc3ccccc3C2)c2ccccc2n1	13*	-8	0	-2	21
O=c1cc(-c2ccccc2Cl)oc2c(NS(=O)(=O)c3ccccc3C(F)(F)F)ccc(O)c12	2	-20	13	7	36
C=CCN=C1NC(c2cccc(Cl)c2)C(C(=O)OC)=C(C)N1C (configuration not stated)	/	11	-1	-3	/
CCOC(=O)c1nn(-c2ccccc2)cc1O	10*	-4	-14	-9	-2
O=C(/C=C/c1ccc2c(c1)OCCCO2)c1ccc2ccccc2c1O	32*	0	-20	-3	18
O=C(CSc1ccccc1)NC1CCCCN(Cc2cccc(Cl)c2)C1=O (configuration not stated)	/	-9	0	0	/

Source: PubChem (several laboratories)
